Screening results from PubChem.
Shown are actives, neighbours in structure and some others; about 2.9% of the full set was active somewhere.
14-3-3 Bad inh – disrupts binding of bovine 14-3-3 zeta to phospho-Bad peptide. AID 781. inhibition, % at 21.7 µM. 220,000 compounds, 0.71% hits. TR-FRET 14-3-3zeta/Dy647-pBad peptide displacement, 1 h. P63103;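 active = inhibition above about 70%, limit read from the data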;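 also: 0% = full 14-3-3 plus peptide FRET controls and 100% = background without 14-3-3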
Target sequence (P63103 whole entry, looked up): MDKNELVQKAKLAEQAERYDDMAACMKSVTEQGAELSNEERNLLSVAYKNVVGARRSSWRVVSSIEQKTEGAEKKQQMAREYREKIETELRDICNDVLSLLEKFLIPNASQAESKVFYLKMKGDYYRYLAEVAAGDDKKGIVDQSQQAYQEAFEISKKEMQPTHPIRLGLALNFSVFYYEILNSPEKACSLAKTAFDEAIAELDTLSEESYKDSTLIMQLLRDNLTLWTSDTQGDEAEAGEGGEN
Mcl-1 Bim block – disrupts Bim peptide binding to human Mcl-1 | Bead-based flow cytometry, Bim peptide-Mcl-1 binding | 190,000 compounds, 0.1% hits | AID 1009 | inhibition, % at 10 µM; in the data active = inhibition above about 40%;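 also: 0% = no compound tracer wells and 100% = peptide blocker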
Target sequence (Q07820 whole entry, looked up): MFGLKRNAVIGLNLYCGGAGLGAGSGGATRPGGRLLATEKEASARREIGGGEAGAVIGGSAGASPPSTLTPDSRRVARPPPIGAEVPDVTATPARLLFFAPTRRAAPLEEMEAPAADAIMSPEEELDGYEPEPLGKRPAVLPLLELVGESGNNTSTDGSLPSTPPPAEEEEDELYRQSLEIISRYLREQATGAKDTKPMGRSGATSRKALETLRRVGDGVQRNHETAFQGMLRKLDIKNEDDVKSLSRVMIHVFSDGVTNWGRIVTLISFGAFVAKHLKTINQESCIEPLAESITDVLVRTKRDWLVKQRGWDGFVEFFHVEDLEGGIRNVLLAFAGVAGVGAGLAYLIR
Hck Nef HTS – human Hck-Nef kinase inhibition. P08631. Recombinant Hck-YEEI plus Nef, Z-Lyte FRET kinase assay. inhibition, % at 20 µM. 220,000 compounds, 0.68% hits. AID 463187;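 active = Hck-Nef kinase inhibition above about 50%, limit read from the data; inactive = inhibition below that limit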;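 also: 0% = DMSO with Hck plus Nef and 100% = Hck alone without Nef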
Pf gamet viab – P. falciparum stage V gametocyte viability inhibition | P. falciparum stage V gametocytes, ATP luminescence, 24 h | inhibition, % at 10.9 µM | 150,000 compounds, 0.065% hits;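 active = inhibition above the mean plus 3 SD of compounds within the control limits, set per campaign, cut at about 38% in these data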;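 also: 0% = DMSO wells and 100% = medium only without gametocytes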
Mcl1 Bid PPI – disrupts binding of human Mcl-1 to Bid peptide; AID 1021; inhibition, % at 21.7 µM; TR-FRET Mcl-1/Bid-Dy647 peptide binding, 1536-well; Q07820; 220,000 compounds, 0.97% hits;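 active = compounds that cut the binding signal by more than half at the single screening dose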;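 also: His-tagged Mcl-1 with europium anti-His antibody binding Bid BH3 peptide; 0% = Mcl-1 plus peptide wells and 100% = peptide-only wells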
Mcl1-Noxa inh – Mcl-1/Noxa interaction inhibition; Q07820; TR-FRET Mcl-1/Noxa peptide binding, 2 h; inhibition, % at 21.7 µM; 220,000 compounds, 1.5% hits; AID 1022;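 active = compounds that cut the protein-peptide binding signal by more than 50% relative to plate controls in a single-dose test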;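 also: His-tagged Mcl-1 with rhodamine Noxa BH3 peptide and terbium anti-His antibody; 0% = Mcl-1 plus Noxa peptide wells and 100% = peptide-only wells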
* hit, by the source's call; / = no result given; [ ] = another dose, or the depositor's remark.

SMILES | 14-3-3 Bad inh | Mcl-1 Bim block | Hck Nef HTS | Pf gamet viab | Mcl1 Bid PPI | Mcl1-Noxa inh
COc1cccc(CCc2nnc(CCC(=O)NCCc3cccc(C)n3)o2)c1 | -9.6 | 0.0 | 13.9 | 12.0 | -19.0 | -0.4
CCn1c(COc2ccc(C)cc2)nnc1SCc1ccc(C#N)cc1 | -3.3 | 0.0 | 0.6 | / | -9.6 | 15.2
CCC(Sc1nc2ccccc2[nH]1)C(=O)Nc1ccc(NC(C)=O)cc1 (centres undefined) | -5.1 | 0.0 | 17.9 | / | -21.0 | 3.2
N/C(CS(=O)(=O)c1ccc(F)cc1)=N\O | 1.3 | / | 19.5 | 10.2 | 77.9* | -5.7
Oc1c(Br)cc(C=Nc2ccc3nc(-c4ccccc4)[nH]c3c2)c(O)c1Br | 1.6 | 4.0 | 29.9 | -5.7 | -64.3 | 94.1*
COc1ccc(C(=O)CSc2ccc(-c3ccco3)nn2)cc1 | -4.9 | -2.0 | 4.5 | 9.3 | -10.3 | 39.5
CC(C)CN(CC(C)C)C(=S)NC1CCCCC1 | -9.8 | -1.0 | -2.4 | -8.8 | 93.0* | 15.4
Oc1ccc(Nc2nc3ccccc3nc2Nc2ccc(O)cc2)cc1 | 61.5 | 1.0 | -11.3 | / | 23.8 | 82.2*
CN1C(=O)NC(c2cccc(O)c2)C(C(=O)c2cccs2)C1(O)C(F)(F)F (centres undefined) | 7.7 | -4.0 | -1.2 | / | -12.7 | -17.3
C=CCc1c(O)c(CC)cc2c(C)cc(=O)oc12 | 7.7 | / | 105.8* | 2.7 | -34.9 | 24.2
Cc1nc(C)n(CC(O)COc2ccc3c(c2)CCC3)n1 (centres undefined) | 11.3 | -4.0 | 0.5 | -5.5 | 91.7* | 4.3
Cc1ccc(C(=O)O)cc1-c1ccc(C=C2C(=O)c3ccccc3C2=O)o1 | 25.3 | 2.0 | 39.3 | 1.0 | -54.6 | 56.8*
Cc1ccn2c(-c3n[nH]c(=S)n3C)c(C)nc2c1 | 3.1 | -4.0 | 6.7 | -11.2 | -51.6 | 53.7*
COC(c1ccc(Cl)cc1)(c1ccc(Cl)cc1)C(Oc1nccc(C)n1)C(=O)O (centres undefined) | / | / | / | -0.1 | / | /
Cc1cc2nc(-c3ccc(SCC(=O)N4CCN(C(=O)c5ccco5)CC4)nc3)[nH]c2cc1C | 0.5 | 1.0 | -11.7 | 0.2 | -31.0 | 71.0*
NS(=O)(=O)c1ccc(CCNC(=O)CCCCCn2c(=S)[nH]c3ccc(Br)cc3c2=O)cc1 | 35.6 | -2.0 | 50.1* | / | -190.4 | -198.7
O=C(O)CSc1nc2ccccc2n1C1CCCCC1 | 84.5* | -2.0 | 17.3 | -15.7 | 50.3 | 32.2
CC(C)Oc1cccc(C(=O)C2CCCN(S(=O)(=O)C(C)C)C2)c1 (centres undefined) | -2.1 | 3.0 | 12.2 | 11.4 | -30.3 | 4.2
CCOCCCNC(=O)C(c1ccc(OC)cc1)N(Cc1cccs1)C(=O)c1ccccn1 (centres undefined) | -4.5 | 0.0 | 18.7 | 17.6 | -27.2 | -35.9
CCOC(=O)C1CCN(Cc2ccc(Cl)c(Cl)c2)CC1 | 27.9 | -3.0 | 0.1 | / | 9.8 | 19.9
c1ccc2c(c1)ncn2CCCCOc1ccc2c(c1)CCC2 | 58.6 | -1.0 | 2.6 | -19.7 | 68.6* | 39.1
O=C(c1cnc(Cl)c(Cl)c1)N1CCC(Cc2ccccc2)CC1 | 0.5 | 1.0 | 14.7 | / | 3.9 | 51.1*
CCC1=NN2C(=N)/C(=C\c3ccc(OCc4cc(=O)n5nc(CC)sc5n4)c(OC)c3)C(=O)N=C2S1 | 4.2 | 2.0 | 45.5 | / | -66.0 | 93.8*
CC(=O)c1ccc(Nc2ncnc3c2oc2ccccc23)cc1 | 72.0* | -3.0 | 1.6 | / | 21.1 | 30.1
CCC1(C(=O)OC)CCc2c(cc(OC)c3ccccc23)C1=O (centres undefined) | 2.8 | / | 7.2 | / | -1.1 | 88.2*
SMILES | 14-3-3 Bad inh | Mcl-1 Bim block | Hck Nef HTS | Pf gamet viab | Mcl1 Bid PPI | Mcl1-Noxa inh
CCOC(=O)c1cc(C#N)c(SCC(=O)OC)[nH]c1=O | 32.6 | / | 8.3 | -11.8 | 71.7* | 21.1
O=C(O)C1Cc2ccccc2CN1S(=O)(=O)/C=C/c1ccccc1 (centres undefined) | 85.6* | -3.0 | 22.1 | 8.4 | -31.3 | 41.4
COc1cccc(C(c2sc3nc(C)nn3c2O)N2CCc3ccccc3C2)c1 (centres undefined) | -7.4 | 0.0 | -5.0 | / | -8.9 | 52.1*
O=C(CSc1nc2ccccc2s1)NC(=O)NCc1ccco1 | 12.4 | -2.0 | 1.5 | -14.1 | -24.7 | 54.5*
COc1ccc(CN2C(=O)c3cccnc3C2Nc2cc(Cl)c(OC)cc2OC)cc1 (centres undefined) | 92.2* | -5.0 | 0.7 | 2.2 | 90.3* | 39.0
CCC(C)NC(=O)Nc1ccc(Br)cc1Cl (centres undefined) | -3.9 | 1.0 | -5.1 | 11.9 | -14.3 | 9.7
Clc1ccc(CSc2ncnc3nc[nH]c23)cc1 | -8.5 | 1.0 | -3.7 | -5.1 | 7.8 | 4.6
Cc1ccccc1N1CCN(c2ccc(NC(=O)C3CCCCC3C(=O)O)cc2)CC1 (centres undefined) | -5.3 | -4.0 | 7.8 | -22.6 | -72.3 | 33.8
Clc1ccccc1OCCN1CCC(Cc2ccccc2)CC1 | 37.6 | -3.0 | -10.4 | -2.8 | 63.0* | 30.2
Cc1ccc(C)c(NC(=O)CN(C)C(=O)/C=C/c2ccco2)c1 | -4.1 | -2.0 | 20.9 | / | -4.3 | -4.0
COc1ccc(/C=N/NC(=O)c2ccc(NC(=O)c3ccccc3Br)cc2)cc1 | -3.9 | 1.0 | 5.1 | / | 4.5 | 2.4
Cc1cccc2c(=O)oc(-c3ccccc3Cl)nc12 | / | / | / | -3.0 | / | /
CC(=O)Nc1ccc(Nc2nc(C)nc3c2oc2ccccc23)cc1 | -0.6 | 1.0 | -0.4 | -18.4 | -22.7 | 4.4
CC(C)CN(C(=O)COC(=O)c1cc2c(s1)CCC2)C1CCS(=O)(=O)C1 (centres undefined) | -18.9 | 1.0 | 4.6 | -6.1 | -29.3 | 55.4*
Cc1nc(SCC(=O)NC(=O)NC(C)C)nc(C)c1C | -3.0 | 0.0 | -13.8 | -6.6 | -14.5 | 63.8*
Cc1ccc(-c2nnc(Cc3ccc(Cl)cc3)o2)cc1 | 3.0 | 40.0* | 8.2 | / | -6.3 | -21.0
CN1CCN(CCCN2c3ccccc3Sc3ccc(Cl)cc32)CC1 | 45.9 | -1.0 | 3.0 | / | 44.7 | 77.2*
NNc1ncnc2c1cnn2-c1ccccc1 | 0.0 | 4.0 | 2.7 | / | -11.1 | 19.4
Cc1c(Cl)cccc1NC(=O)CN1CCN(CCN=CC2=C(O)CC(c3ccccc3)CC2=O)CC1 (centres undefined) | -23.0 | -4.0 | 20.6 | -1.5 | -13.9 | 8.6
CCOC(=O)c1cccc(Nc2nc(C)cc(C)n2)c1 | 70.8* | -1.0 | 0.1 | 1.2 | 9.8 | 3.4
Cc1ccc(C(NC(=O)N2CCOCC2)C(Cl)(Cl)Cl)cc1F (centres undefined) | -7.9 | -2.0 | 3.1 | -1.1 | -59.6 | 6.0
CCOC(=O)N1CCC(NC(=O)c2ccc3c(c2)sc2nc(-c4cccc(OC)c4)cn23)CC1 | 75.0* | -14.0 | 26.8 | / | -87.2 | -1.6
CCOC(=O)c1cn(-c2ccc(F)c(F)c2)c2c(F)c(F)c(F)c(F)c2c1=O | 1.8 | 0.0 | -0.4 | / | -23.4 | -5.3
Cc1c(CNCCC2=CCCCC2)c(C(=O)O)c(C)n1Cc1ccccc1 | -7.2 | -1.0 | -5.5 | / | -13.4 | 10.9
